Reference: the supplement of paper PMC10849652
Of roughly 7,900 targets only a part is listed; those with a hit were picked by preference. About 0.6% of all pairs of compound and target were hits.

Key:
Test in all cases: log2 fold change, soluble protein after heating vs DMSO (PISA); higher = thermal stabilisation; K562 cells, 10 uM, 30 min; active = over 0.2 and 3.5 SD of the protein, either way, in both replicates (recomputed)
erlotinib = compound: C#Cc1cccc(Nc2ncnc3cc(OCCOC)c(OCCOC)cc23)c1 [erlotinib]
Outline: (§1)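 For each measurement, 10 μM compound was applied for 30 min to K562 cells at 2×10^6 cells/mL. Aliquots were heated for 3 min across 48°C-58°C, pooled, and extracted in PBS with 0.5% NP-40 at 4°C; the supernatant after 21,000xg for 90 min was soluble protein. This was quantified by TMTpro 16plex LC-MS/MS with channel sums equalised, and thermal stability was reported relative to control samples from duplicates, on a log2 fold-change scale.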

[1] = compound: C/C(=N\NC(=O)C1=CC(=CC=C1)S(=O)(=O)N2CCOCC2)/C3=C(C=CC(=C3)Cl)O
Outline: as §1

[2] = compound: C1=CC(=C(C=C1Cl)C2=NC3=NC=CN=C3C(=N2)NC4=CC=NC=C4)F
Outline: as §1

[3] = compound: C1=CC(=CC=C1C2=NC3=C(N2)C=C(C=C3)C(=O)N)OC4=CC=C(C=C4)Cl
Outline: as §1

[4] = compound: C1=CC2=C(C=CC(=C2)/C=C\3/C(=O)NC(=NCC4=CC=CS4)S3)N=C1
Outline: as §1

[5] = compound: C1=CC2=NC=CN=C2C=C1/C=C/3\C(=O)NC(=O)S3
Outline: as §1

[6] = compound: C1=CC=C(C=C1)C2=NC(=C(N2)C3=CC=NC=C3)C4=CC(=C(C=C4)Cl)O
Outline: as §1

[7] = compound: C1=CC=C2C(=C1)C3=NNC4=CC=CC(=C43)C2=O
Outline: as §1

[8] = compound: C1CCN(C1)C(=O)NC2=CC=CC(=C2)NC3=NC=C(C(=N3)NCCC4=CN=CN4)Br
Outline: as §1

[9] = compound: C1CN(CCC1(CC2=CC=C(C=C2)Cl)N)C3=NC=NC4=C3C=CN4
Outline: as §1

IRAK-1-4 Inhibitor I = compound: C1COCCN1CCN2C3=CC=CC=C3N=C2NC(=O)C4=CC(=CC=C4)[N+](=O)[O-] [IRAK-1-4 Inhibitor I]
Outline: as §1

ibrutinib = compound: C=CC(=O)N1CCC[C@@H](n2nc(-c3ccc(Oc4ccccc4)cc3)c3c(N)ncnc32)C1 [ibrutinib]
Outline: as §1

[10] = compound: CC(=O)c1cnc2ccc(-c3cc(Cl)c(O)c(Cl)c3)nc2c1N[C@H]1CC[C@H](CN(C)C)CC1
Outline: as §1

ralimetinib = compound: CC(C)(C)Cn1c(N)nc2ccc(-c3[nH]c(C(C)(C)C)nc3-c3ccc(F)cc3)nc21 [ralimetinib]
Outline: as §1

[11] = compound: CC(C)(O)CC(=O)NCCn1ccc2ncnc(Nc3ccc(Oc4cccc(C(F)(F)F)c4)c(Cl)c3)c21
Outline: as §1

[12] = compound: CC(C)C1=C2N=C(C=C(N2N=C1)NCC3=CC=CC=C3)NCCCCCCN
Outline: as §1

[13] = compound: CC(C)C[C@@H](C=O)NC(=O)[C@H](CC(C)C)NC(=O)[C@H](CC(C)C)NC(=O)OCc1ccccc1
Outline: as §1

pinometostat = compound: CC(C)N(C[C@H]1O[C@@H](n2cnc3c(N)ncnc32)[C@H](O)[C@@H]1O)[C@H]1C[C@@H](CCc2nc3cc(C(C)(C)C)ccc3[nH]2)C1 [pinometostat]
Outline: as §1

[14] = compound: CC1=C(C(CC(=O)N1)C2=CC=C(C=C2)C(F)(F)F)C(=O)NC3=C(C=C4C(=C3)C=NN4)F
Outline: as §1

[15] = compound: CC1=C(C2=C(C=C1)C(=O)C3=CC=CC=C3N2CCCN)C
Outline: as §1

Measured: log2 fold change

MIF (UniProt P14174)
active: [2] 0.368
inactive: erlotinib 0.058 | [1] 0.128 | [3] 0.033 | [4] -0.07 | [5] 0.034 | [6] -0.037 | [7] -0.069 | [8] -0.057 | [9] -0.029 | IRAK-1-4 Inhibitor I 0.017 | ibrutinib 0.039 | [10] -0.014 | ralimetinib 0.071 | [11] -0.119 | [12] 0.052 | [13] 0.04 | pinometostat -0.043 | [14] 0.201 | [15] 0.133

IMMP1L (UniProt Q96LU5)
UniProt Q96LU5, sequence (Q96LU5 whole entry, looked up): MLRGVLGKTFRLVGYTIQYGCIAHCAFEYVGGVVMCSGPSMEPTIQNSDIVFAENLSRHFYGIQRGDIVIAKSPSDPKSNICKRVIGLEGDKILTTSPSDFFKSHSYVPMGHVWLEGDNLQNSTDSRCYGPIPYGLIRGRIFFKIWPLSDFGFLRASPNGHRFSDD
inactive: erlotinib 0.053 | [1] -0.018 | [2] 0.01 | [3] -0.017 | [4] 0.104 | [5] -0.022 | [6] -0.084 | [7] -0.046 | [8] 0.041 | [9] 0.013 | IRAK-1-4 Inhibitor I 0.006 | ibrutinib 0.043 | [10] 0.002 | ralimetinib 0.031 | [11] 0.03 | [12] 0.026 | [13] 0.112 | pinometostat -0.033 | [14] 0.06 | [15] 0.199

LARP4 isoform 4 (UniProt Q71RC2)
inactive: erlotinib 0.015 | [1] 0.007 | [2] -0.123 | [3] 0.055 | [4] 0.086 | [5] 0.002 | [6] -0.028 | [7] -0.044 | [8] -0.004 | [9] -0.035 | IRAK-1-4 Inhibitor I -0.091 | ibrutinib 0.037 | [10] -0.128 | ralimetinib 0.068 | [11] 0.046 | [12] -0.19 | [13] 0.059 | pinometostat 0.114 | [14] 0.133 | [15] -0.054

KPNB1 (UniProt Q14974)
active: [12] -0.355
inactive: erlotinib -0.001 | [1] 0.075 | [2] -0.03 | [3] -0.036 | [4] -0.028 | [5] 0.029 | [6] -0.049 | [7] -0.016 | [8] -0.034 | [9] -0.136 | IRAK-1-4 Inhibitor I -0.079 | ibrutinib -0.041 | [10] 0.033 | ralimetinib 0.042 | [11] -0.036 | [13] 0.035 | pinometostat 0.113 | [14] 0.012 | [15] -0.038

ILF3 isoform 7 (UniProt Q12906)
UniProt Q12906, sequence (Q12906 whole entry, looked up): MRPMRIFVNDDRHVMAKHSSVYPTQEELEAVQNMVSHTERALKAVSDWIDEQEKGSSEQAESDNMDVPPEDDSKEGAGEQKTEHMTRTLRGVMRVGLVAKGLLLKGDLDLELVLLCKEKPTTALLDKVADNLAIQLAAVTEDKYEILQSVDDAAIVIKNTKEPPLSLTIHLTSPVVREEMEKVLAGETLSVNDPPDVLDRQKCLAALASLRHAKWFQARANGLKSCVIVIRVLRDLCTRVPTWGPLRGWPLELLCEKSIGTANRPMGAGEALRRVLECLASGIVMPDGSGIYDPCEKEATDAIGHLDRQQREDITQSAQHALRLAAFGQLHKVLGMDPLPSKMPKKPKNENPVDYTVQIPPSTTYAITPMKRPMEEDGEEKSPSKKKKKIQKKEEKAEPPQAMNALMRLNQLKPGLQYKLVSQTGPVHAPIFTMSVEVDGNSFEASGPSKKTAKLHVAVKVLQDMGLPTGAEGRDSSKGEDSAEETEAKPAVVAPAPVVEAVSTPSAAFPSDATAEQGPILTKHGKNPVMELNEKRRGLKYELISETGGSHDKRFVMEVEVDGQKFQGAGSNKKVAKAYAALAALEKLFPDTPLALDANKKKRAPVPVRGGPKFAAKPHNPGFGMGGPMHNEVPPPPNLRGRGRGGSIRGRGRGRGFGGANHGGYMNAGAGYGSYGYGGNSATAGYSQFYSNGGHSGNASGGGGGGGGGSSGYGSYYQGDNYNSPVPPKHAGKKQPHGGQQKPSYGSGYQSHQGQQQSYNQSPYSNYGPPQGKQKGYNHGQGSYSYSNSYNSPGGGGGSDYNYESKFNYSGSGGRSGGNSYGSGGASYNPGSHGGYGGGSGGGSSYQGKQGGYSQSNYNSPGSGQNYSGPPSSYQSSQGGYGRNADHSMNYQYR
inactive: erlotinib -0.068 | [1] -0.084 | [2] -0.266 | [3] -0.004 | [4] -0.049 | [5] 0.099 | [6] -0.061 | [7] -0.01 | [8] 0.054 | [9] -0.186 | IRAK-1-4 Inhibitor I -0.098 | ibrutinib 0.014 | [10] 0.172 | ralimetinib 0.067 | [11] 0.086 | [12] 0.338 | [13] 0.001 | pinometostat 0.134 | [14] 0.006 | [15] 0.218

LPIN1 isoform 7 (UniProt Q14693)
UniProt Q14693, sequence (Q14693 whole entry, looked up): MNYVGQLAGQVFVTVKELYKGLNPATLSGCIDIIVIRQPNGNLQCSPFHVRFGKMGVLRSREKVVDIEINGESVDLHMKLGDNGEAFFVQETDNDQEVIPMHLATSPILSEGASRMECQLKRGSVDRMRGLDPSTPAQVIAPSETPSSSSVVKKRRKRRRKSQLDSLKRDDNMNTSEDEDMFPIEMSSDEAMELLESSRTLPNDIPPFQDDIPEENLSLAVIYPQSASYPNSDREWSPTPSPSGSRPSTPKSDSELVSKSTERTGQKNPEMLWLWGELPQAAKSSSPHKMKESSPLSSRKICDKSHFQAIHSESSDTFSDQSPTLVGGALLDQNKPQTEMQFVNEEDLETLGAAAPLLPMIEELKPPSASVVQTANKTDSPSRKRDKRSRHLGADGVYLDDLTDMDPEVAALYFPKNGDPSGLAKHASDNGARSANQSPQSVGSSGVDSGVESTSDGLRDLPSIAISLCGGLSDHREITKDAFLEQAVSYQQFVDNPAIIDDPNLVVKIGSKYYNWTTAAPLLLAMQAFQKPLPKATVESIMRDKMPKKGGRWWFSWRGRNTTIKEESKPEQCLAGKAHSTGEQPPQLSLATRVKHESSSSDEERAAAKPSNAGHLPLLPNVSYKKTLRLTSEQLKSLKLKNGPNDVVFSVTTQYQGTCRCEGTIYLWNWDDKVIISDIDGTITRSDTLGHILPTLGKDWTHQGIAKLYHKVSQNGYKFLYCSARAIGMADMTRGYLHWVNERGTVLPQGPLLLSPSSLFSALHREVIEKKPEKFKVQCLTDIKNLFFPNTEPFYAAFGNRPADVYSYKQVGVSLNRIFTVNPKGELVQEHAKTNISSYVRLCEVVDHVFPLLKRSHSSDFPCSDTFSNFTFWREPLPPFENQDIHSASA
active: [10] -0.379
inactive: erlotinib 0.027 | [1] 0.068 | [2] 0.059 | [3] -0.043 | [4] -0.001 | [5] -0.102 | [6] -0.031 | [7] 0.015 | [8] -0.033 | [9] 0.025 | IRAK-1-4 Inhibitor I 0.035 | ibrutinib 0.029 | ralimetinib 0.016 | [11] -0.033 | [12] -0.054 | [13] 0.046 | pinometostat 0.082 | [14] 0.092 | [15] 0.006

LTN1 isoform 3 (UniProt O94822)
active: [12] -0.305
inactive: erlotinib 0.026 | [1] 0.114 | [2] -0.021 | [3] -0.02 | [4] 0.032 | [5] -0.021 | [6] -0.027 | [7] -0.056 | [8] -0.027 | [9] -0.031 | IRAK-1-4 Inhibitor I -0.05 | ibrutinib -0.015 | [10] -0.02 | ralimetinib 0.007 | [11] -0.136 | [13] 0.055 | pinometostat 0.098 | [14] -0.007 | [15] 0.093

LIMA1 isoform 4 (UniProt Q9UHB6)
inactive: erlotinib -0.015 | [1] -0.062 | [2] -0.039 | [3] 0.069 | [4] 0.038 | [5] -0.015 | [6] 0.022 | [7] 0.054 | [8] 0 | [9] -0.039 | IRAK-1-4 Inhibitor I -0.031 | ibrutinib 0.033 | ralimetinib 0.011 | [11] 0.114 | [12] 0.206 | [13] -0.03 | pinometostat 0.006 | [14] 0.079 | [15] 0.049
active: [10] -0.267

LYN (UniProt P07948)
UniProt P07948, sequence (P07948 whole entry, looked up): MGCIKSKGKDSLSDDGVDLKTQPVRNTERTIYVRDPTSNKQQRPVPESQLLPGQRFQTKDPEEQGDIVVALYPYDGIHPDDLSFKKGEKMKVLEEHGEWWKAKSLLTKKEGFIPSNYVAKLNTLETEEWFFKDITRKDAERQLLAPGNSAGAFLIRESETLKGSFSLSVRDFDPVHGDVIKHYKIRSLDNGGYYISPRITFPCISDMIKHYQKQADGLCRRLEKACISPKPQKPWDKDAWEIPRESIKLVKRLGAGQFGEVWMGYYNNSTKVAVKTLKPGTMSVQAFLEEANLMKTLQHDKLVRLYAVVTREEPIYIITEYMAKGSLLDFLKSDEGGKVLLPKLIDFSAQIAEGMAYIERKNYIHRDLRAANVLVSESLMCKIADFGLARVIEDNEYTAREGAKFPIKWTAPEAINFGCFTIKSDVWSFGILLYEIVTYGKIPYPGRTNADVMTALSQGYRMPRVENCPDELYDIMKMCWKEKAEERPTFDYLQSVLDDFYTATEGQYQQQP
inactive: erlotinib -0.073 | [1] 0.044 | [2] -0.171 | [3] 0.007 | [4] 0.005 | [5] -0.028 | [6] -0.014 | [7] -0.253 | [8] 0.035 | [9] -0.015 | IRAK-1-4 Inhibitor I -0.016 | ralimetinib 0.045 | [11] 0.018 | [12] -0.03 | [13] 0.24 | pinometostat 0.065 | [14] 0.008 | [15] 0.078
active: ibrutinib 0.4 | [10] -0.456

METAP1D (UniProt Q6UB28)
UniProt Q6UB28, sequence (Q6UB28 whole entry, looked up): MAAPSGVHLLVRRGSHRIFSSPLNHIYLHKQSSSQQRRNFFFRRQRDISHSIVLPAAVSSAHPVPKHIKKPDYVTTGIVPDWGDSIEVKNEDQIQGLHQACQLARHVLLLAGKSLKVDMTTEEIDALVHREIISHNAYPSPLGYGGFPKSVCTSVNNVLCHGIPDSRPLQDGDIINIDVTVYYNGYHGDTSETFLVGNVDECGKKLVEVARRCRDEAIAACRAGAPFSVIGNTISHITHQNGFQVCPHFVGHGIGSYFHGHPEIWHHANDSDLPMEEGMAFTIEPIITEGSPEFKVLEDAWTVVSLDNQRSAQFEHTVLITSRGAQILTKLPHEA
inactive: erlotinib -0.061 | [1] -0.307 | [2] -0.02 | [3] 0.025 | [4] -0.004 | [5] -0.014 | [6] 0.005 | [7] -0.002 | [8] -0.018 | [9] 0.033 | IRAK-1-4 Inhibitor I -0.122 | ibrutinib 0.017 | [10] 0.084 | ralimetinib 0.01 | [11] -0.032 | [12] 0.094 | [13] 0.044 | pinometostat -0.003 | [14] 0.073 | [15] -0.024

IRAK4 (UniProt Q9NWZ3)
inactive: erlotinib 0.041 | [1] -0.009 | [2] 0.068 | [3] -0.038 | [4] 0.059 | [5] -0.023 | [6] 0.011 | [7] -0.004 | [8] 0.069 | [9] -0.074 | IRAK-1-4 Inhibitor I -0.012 | ibrutinib 0.002 | [10] 0.196 | ralimetinib -0.014 | [11] -0.092 | [13] -0.026 | pinometostat 0.065 | [14] 0.02 | [15] -0.002
active: [12] -0.252

KIF13A (UniProt Q9H1H9)
UniProt Q9H1H9, sequence (Q9H1H9 whole entry, looked up): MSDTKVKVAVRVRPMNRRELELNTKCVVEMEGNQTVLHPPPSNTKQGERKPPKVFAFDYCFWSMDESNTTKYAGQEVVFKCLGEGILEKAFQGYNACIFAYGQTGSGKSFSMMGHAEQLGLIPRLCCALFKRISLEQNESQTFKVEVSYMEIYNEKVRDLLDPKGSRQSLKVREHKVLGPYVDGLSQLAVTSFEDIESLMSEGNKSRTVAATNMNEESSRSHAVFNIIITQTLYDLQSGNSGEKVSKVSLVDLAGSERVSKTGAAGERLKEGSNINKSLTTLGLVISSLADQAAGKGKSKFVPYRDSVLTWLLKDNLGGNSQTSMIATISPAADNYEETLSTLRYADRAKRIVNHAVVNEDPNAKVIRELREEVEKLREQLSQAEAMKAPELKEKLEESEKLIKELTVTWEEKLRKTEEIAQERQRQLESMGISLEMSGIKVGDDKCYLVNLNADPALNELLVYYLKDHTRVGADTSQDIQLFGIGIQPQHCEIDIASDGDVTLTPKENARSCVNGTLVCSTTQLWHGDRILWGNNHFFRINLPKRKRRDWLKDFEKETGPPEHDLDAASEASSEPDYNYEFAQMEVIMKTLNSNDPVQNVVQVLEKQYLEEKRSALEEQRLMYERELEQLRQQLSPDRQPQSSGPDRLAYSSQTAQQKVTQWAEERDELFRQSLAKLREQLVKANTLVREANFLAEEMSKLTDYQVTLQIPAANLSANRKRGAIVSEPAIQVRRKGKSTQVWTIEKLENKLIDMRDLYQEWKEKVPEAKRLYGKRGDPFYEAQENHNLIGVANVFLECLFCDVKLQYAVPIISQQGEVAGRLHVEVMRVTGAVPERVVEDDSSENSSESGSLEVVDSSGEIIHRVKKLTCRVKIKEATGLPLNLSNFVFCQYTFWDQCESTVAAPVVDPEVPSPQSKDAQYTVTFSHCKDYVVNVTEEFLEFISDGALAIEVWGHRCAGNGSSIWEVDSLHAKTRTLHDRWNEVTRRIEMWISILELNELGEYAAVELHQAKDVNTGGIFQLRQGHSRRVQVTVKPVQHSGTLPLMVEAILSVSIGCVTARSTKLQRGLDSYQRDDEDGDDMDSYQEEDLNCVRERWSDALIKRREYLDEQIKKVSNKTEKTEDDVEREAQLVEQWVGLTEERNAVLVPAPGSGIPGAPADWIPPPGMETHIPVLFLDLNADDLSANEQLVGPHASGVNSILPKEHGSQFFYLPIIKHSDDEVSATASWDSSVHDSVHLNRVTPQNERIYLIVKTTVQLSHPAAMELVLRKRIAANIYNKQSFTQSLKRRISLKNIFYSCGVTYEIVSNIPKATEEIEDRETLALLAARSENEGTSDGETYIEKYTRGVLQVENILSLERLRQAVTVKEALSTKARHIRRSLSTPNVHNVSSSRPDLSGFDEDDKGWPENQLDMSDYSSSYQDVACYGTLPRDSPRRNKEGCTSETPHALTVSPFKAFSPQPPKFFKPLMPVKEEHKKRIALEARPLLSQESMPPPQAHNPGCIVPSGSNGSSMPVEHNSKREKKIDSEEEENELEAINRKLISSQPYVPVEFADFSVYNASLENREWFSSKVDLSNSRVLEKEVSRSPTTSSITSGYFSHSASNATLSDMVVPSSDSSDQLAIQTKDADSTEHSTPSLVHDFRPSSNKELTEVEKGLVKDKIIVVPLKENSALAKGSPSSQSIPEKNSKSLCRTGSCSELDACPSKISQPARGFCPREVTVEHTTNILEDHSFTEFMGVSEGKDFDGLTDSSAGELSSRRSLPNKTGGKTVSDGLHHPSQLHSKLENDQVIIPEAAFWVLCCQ
inactive: erlotinib 0.065 | [1] -0.026 | [2] -0.031 | [3] 0.017 | [4] 0.056 | [5] -0.009 | [6] -0.027 | [7] -0.055 | [8] -0.043 | [9] 0.072 | IRAK-1-4 Inhibitor I 0.045 | ibrutinib 0.042 | [10] 0.047 | ralimetinib -0.015 | [11] 0.025 | [12] -0.069 | [13] 0.035 | pinometostat -0.008 | [14] -0.01 | [15] -0.044

MAPKAPK5 (UniProt Q8IW41)
UniProt Q8IW41, sequence (Q8IW41 whole entry, looked up): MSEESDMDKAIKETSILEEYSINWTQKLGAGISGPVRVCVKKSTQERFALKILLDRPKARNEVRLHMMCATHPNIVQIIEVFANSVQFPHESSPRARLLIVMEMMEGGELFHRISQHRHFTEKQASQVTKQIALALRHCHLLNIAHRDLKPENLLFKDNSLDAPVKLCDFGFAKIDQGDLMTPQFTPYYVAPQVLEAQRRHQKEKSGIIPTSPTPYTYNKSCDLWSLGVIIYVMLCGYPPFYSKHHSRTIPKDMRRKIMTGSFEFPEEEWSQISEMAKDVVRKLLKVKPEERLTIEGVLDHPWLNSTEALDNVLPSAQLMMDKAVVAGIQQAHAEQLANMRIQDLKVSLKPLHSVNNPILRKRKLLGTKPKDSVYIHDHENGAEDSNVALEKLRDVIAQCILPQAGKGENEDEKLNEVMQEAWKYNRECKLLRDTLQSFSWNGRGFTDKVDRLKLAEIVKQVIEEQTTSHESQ
active: erlotinib 0.249
inactive: [1] -0.249 | [2] 0.024 | [3] -0.087 | [4] 0.019 | [5] 0.052 | [6] 0.043 | [7] 0.025 | [8] -0.033 | [9] 0.012 | IRAK-1-4 Inhibitor I 0.029 | ibrutinib -0.003 | [10] 0.052 | ralimetinib 0.029 | [11] -0.139 | [12] 0.218 | [13] 0.055 | pinometostat -0.042 | [14] -0.161 | [15] 0.002
